Compound activity as filed in PubChem.
Hits are enriched below; roughly 4.7% of the tested compounds scored in any of these assays.
PABP FP inh = PABP-poly(A) binding inhibition; P11940; PABP-poly(A) RNA binding, fluorescence polarization; inhibition, % at 35 µM; 290,000 tested, 1% active; AID 2014;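 also: calls also rest on retests at 20 µM and on dose response follow-up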
UBC9 SUMO inh = SUMOylation inhibition. 290,000 tested, 0.36% active. inhibition, % at 35 µM. P63279. HTRF SUMOylation assay, SAE1/SAE2 + UBC9, in vitro; in the data active = inhibition above about 50%, passing the limit was not always enough; inconclusive = no clear call, values can overlap the other calls
Target sequence (P63279 whole entry, looked up): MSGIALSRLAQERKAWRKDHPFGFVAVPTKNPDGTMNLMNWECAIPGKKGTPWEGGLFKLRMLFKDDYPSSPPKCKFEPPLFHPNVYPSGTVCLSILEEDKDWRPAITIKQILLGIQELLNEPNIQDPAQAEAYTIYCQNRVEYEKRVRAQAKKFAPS
PABP1 MLLE inh = blocks PAM2 peptide binding to the PABP1 MLLE domain | GST-MLLE / FITC-PAM2 fluorescence polarization | inhibition, % at 20 µM | P11940 | 360,000 tested, 0.36% active; in the data active = inhibition above about 35%, passing the limit was not always enough
ALR H2O2 inh = human ALR oxidase inhibition via reduced H2O2. purified ALR, DTT oxidation, H2O2 HRP-luminol luminescence. inhibition, % (concentration not given with the values). 290,000 tested, 3.8% active;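 active = mean replicate inhibition above about 79%, with every replicate also reaching it, limit read from the data; inconclusive = only one of the two criteria met; inactive = mean below limit and not every replicate reaching it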
Target sequence (P55789 whole entry, looked up): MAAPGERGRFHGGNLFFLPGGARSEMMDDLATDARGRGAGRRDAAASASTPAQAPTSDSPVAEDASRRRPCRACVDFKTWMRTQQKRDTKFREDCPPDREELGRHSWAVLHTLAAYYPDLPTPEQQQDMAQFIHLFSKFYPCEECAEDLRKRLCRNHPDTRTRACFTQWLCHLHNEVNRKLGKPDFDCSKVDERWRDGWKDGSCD
eIF4H FP inh = inhibitors of RNA binding by human eIF4H; Q15056; eIF4H fluorescence polarization binding assay; inhibition, % at 35 µM; 290,000 tested, 0.94% active;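 also: calls also rest on retests at 20 µM and on dose response follow-up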
Efflux pump inh = blocks antifungal efflux pumps in multiplex yeast assay | 330,000 tested, 0.44% active | AID 485275 | S. cerevisiae Candida pump triplex, Nile Red efflux | inhibition, % at 10 µM;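 active = plate passing quality check with inhibition over a set limit, or well fluorescence over plate mean plus 4 SD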;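 also: Nile Red retained in pooled yeast measured as flow cytometry median fluorescence; higher means more Nile Red kept so more efflux inhibition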
Cmpd fluor yeast = compound fluorescence in yeast efflux pump counter-screen; shares compounds with Efflux pump inh; 1,700 tested, 4% active; fluorescence ratio to DMSO, % at 10 µM; AID 588517; S. cerevisiae AD/pABC3, flow cytometry;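 active = fluorescence ratio to DMSO above its plate's cutoff, the plate mean ratio plus 5 SD, cut at about 210% in these data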;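 also: unstained yeast with no Nile Red so the signal is compound autofluorescence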
CaMdr1 efflux inh = inhibitors of Candida albicans Mdr1 efflux pump | shares compounds with Efflux pump inh | S. cerevisiae AD/CaMDR1, Nile Red efflux, flow cytometry | inhibition, % at 10 µM | 1,700 tested, 1% active | AID 588518; in the data active = inhibition above about 26%;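 also: higher means more Nile Red retained so more efflux inhibition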
Cdr2 pump inh = Candida Cdr2 efflux pump inhibition | shares compounds with Efflux pump inh | 1,700 tested, 4% active | Nile Red retention ratio vs DMSO, % at 10 µM | S. cerevisiae AD/CaCDR2, Nile Red retention, flow cytometry; in the data active = Nile Red retention ratio vs DMSO above about 190%;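 also: higher ratio means more blocking of Cdr2 efflux of the dye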
Cdr1 pump inh = blocks the Candida albicans Cdr1 efflux pump in yeast. shares compounds with Efflux pump inh. inhibition, % at 10 µM. 1,700 tested, 1% active. AID 588522. S. cerevisiae AD/CaCDR1, Nile Red efflux, flow cytometry;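 active = inhibition above the screen-wide mean plus twice its standard deviation, cut at about 32% in these data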
Hits are given with their value; – = inactive; ? = inconclusive; · = no result shown; + = active, no number. Unless noted, no rule for the calls is given here.

SMILES | PABP FP inh | UBC9 SUMO inh | PABP1 MLLE inh | ALR H2O2 inh | eIF4H FP inh | Efflux pump inh | Cmpd fluor yeast | CaMdr1 efflux inh | Cdr2 pump inh | Cdr1 pump inh
COc1ccc(C(=O)OCC(=O)NC23CC4CC(CC(C4)C2)C3)c(OC)c1OC | · | · | – | – | · | – | · | · | · | ·
Cn1c(-c2ccccc2)c(C#Cc2ccc(N)cc2)c2ccccc21 | · | · | – | – | · | – | · | · | · | ·
S=C(NCc1ccco1)N/N=C/c1ccc(Cl)cc1 | – | – | – | · | – | – | · | · | · | ·
CC(=O)c1c(C)[nH]c(C(=O)OCc2csc(CC(=O)Nc3ccccc3C)n2)c1C | · | · | – | – | · | – | · | · | · | ·
CC(C)CC[n+]1ccccc1/C=C/c1ccc(N(C)C)cc1 | 64 | – | – | 99 | ? | 4.0 | 955 | – | – | –
Cc1cccc(NC(=O)c2cc3cc([N+](=O)[O-])ccc3s2)n1 | – | – | – | – | – | 1.1 | – | – | – | –
Cc1ccc(C)c(OCc2cc(C(=O)NC3CCOC(C)(C)C3)no2)c1 (stereo not given) | – | – | – | – | – | – | · | · | · | ·
CCC(C(=O)N1CCOCC1)n1nc(C)n2c(cc3cc(C)ccc32)c1=O (stereo not given) | – | – | – | – | – | – | · | · | · | ·
C=CCn1c(=O)c2ccccc2n2c(SCC(=O)Nc3sc(C)c(CC)c3C(=O)OCC)nnc12 | – | – | – | – | – | 0.5 | – | – | – | –
CCOC(=O)C1=C(CS(=O)(=O)c2ccccc2)NC(=O)NC1c1ccccc1 (stereo not given) | – | – | – | – | – | 0.5 | – | – | – | –
COC(=O)c1nn(-c2ccc(OC)cc2)c(=O)cc1Sc1ccc(C)cc1 | – | – | – | – | – | – | · | · | · | ·
CC(=O)N1CCc2cc(NC(=O)C3(C)CCN3Cc3ccccc3Cl)ccc21 (stereo not given) | · | · | – | · | · | · | · | · | · | ·
CCN(CC)c1cccc(OCC(=O)N(C)CCC#N)c1 | 57 | – | – | 98 | 60 | 2.1 | – | – | – | –
COC(=O)c1ccc(S(=O)(=O)NCc2ccc(OC)cc2)n1C | – | – | – | – | – | 2.5 | – | – | – | –
COc1ccc(NS(=O)(=O)c2ccc(C)c(C(=O)NCCCn3ccnc3)c2)cc1 | · | · | – | · | · | · | · | · | · | ·
Cc1cccc(OCCC(=O)NNC(=O)Cn2nc(C)cc2C)c1 | · | · | – | – | · | – | · | · | · | ·
Cc1[nH]c2ccc(C(=O)N3CCN(c4ccccn4)CC3)cc2c1C | – | – | – | – | – | – | · | · | · | ·
COc1ccccc1C(=O)COC(=O)/C=C/c1ccccc1 | – | – | – | – | – | 6.2 | – | – | – | –
O=C1C2C3C=CC(C4CC34)C2C(=O)N1Cc1ccccc1 (stereo not given) | – | – | – | – | – | 0.9 | – | – | – | –
ClN=C1C=CC=CC1=NCl | · | · | – | · | · | · | · | · | · | ·
Cc1cc2c(c(C)c1Br)C(c1ccc3c(c1)OCO3)CC(=O)O2 (stereo not given) | · | · | – | · | · | – | · | · | · | ·
Cn1nc([N+](=O)[O-])nc1Sc1ccc(Cl)cc1 | – | – | – | – | – | 0.8 | – | – | – | –
C#CCOCCOCCOCCNc1nc(N2CCN(C(=O)[C@H](C(C)C)n3cc(CCO)nn3)CC2)nc(N2CCN(C(=O)[C@H]([C@@H](C)CC)n3cc(CCC(=O)O)nn3)CC2)n1 | · | · | – | · | · | · | · | · | · | ·
O=C(NCc1cccc(Cl)c1)NC(=O)c1csc([N+](=O)[O-])c1 | – | – | – | – | – | 0.9 | – | – | – | –
O=C(COC(=O)c1c2ccccc2cc2ccccc12)Nc1ncc(C(F)(F)F)cc1Cl | – | – | – | – | – | 0.4 | – | – | – | –
SMILES | PABP FP inh | UBC9 SUMO inh | PABP1 MLLE inh | ALR H2O2 inh | eIF4H FP inh | Efflux pump inh | Cmpd fluor yeast | CaMdr1 efflux inh | Cdr2 pump inh | Cdr1 pump inh
Cn1ccc(C(=O)Nc2sc3c(c2C(N)=O)CCCCC3)n1 | – | – | – | ? | – | – | · | · | · | ·
O=c1[nH]c(=S)[nH]c2nccnc12 | · | · | – | · | · | · | · | · | · | ·
Cc1cc2ccccc2n2c(SCC(=O)Nc3ccc(S(=O)(=O)N4CCC(C)CC4)cc3)nnc12 | – | – | – | – | – | 6.8 | – | – | – | –
Cc1cc(C)c2c(n1)sc1c(-c3ccccc3)c(C#N)c(N)nc12 | – | – | – | – | – | 17.7 | – | – | – | –
O=C(C1CCCCC1)N1CCCC(c2nc(-c3ccc(F)cc3)no2)C1 (stereo not given) | – | – | – | – | – | 8.2 | – | – | – | –
COc1ccc(/C=C2\SC(=O)N(CCC(=O)Nc3ccccc3)C2=O)cc1OC | – | – | – | – | – | 7.6 | – | – | – | –
CCOC(=O)c1sc(NC(=O)CSc2nc3c(c(=O)n2-c2ccc(C)cc2)SCC3)c(C(=O)OCC)c1C | – | – | – | – | – | – | · | · | · | ·
COc1ccccc1CC(=O)NC(=O)c1ccccc1O | – | – | – | – | – | 3.0 | – | – | – | –
CCN1C(=NCCc2ccccn2)N[C@@H](c2cccc(F)c2)C(C(=O)OC)=C1C | · | – | – | – | · | – | · | · | · | ·
Cc1ccc(-c2cc3c(n2-c2ccc(C(=O)O)cc2)CCCC3=O)cc1 | – | – | – | – | – | – | · | · | · | ·
Nc1cc2c3ccccc3ccc2c2ccccc12 | · | · | – | · | · | · | · | · | · | ·
COc1ccc(-c2cc(C(=O)Nc3cc(S(=O)(=O)N4CCOCC4)ccc3N3CCOCC3)c3ccccc3n2)cc1 | – | – | – | – | – | 0.8 | – | – | – | –
COc1cccc(-c2sc3ccc(OC)cc3c2-c2ccc(OCCN3CCOCC3)cc2)c1 | · | · | – | – | · | 70 | – | – | – | 67
COc1ccc(-c2cc(C(=O)NCCN3CCOCC3)c3ccccc3n2)c(OC)c1 | – | – | – | – | – | – | – | – | – | –
O=C(COC(=O)CC1CCCC1)Nc1ccccc1[N+](=O)[O-] | · | · | – | · | · | 0.9 | – | – | – | –
CCOC(=O)c1c(NC(=O)C2CC2)sc2c1CC(C)(C)OC2 | – | – | – | – | – | – | · | · | · | ·
CCN(CC)CCn1c(=S)[nH]c2cc3c(cc2c1=O)OCO3 | – | – | – | – | – | – | · | · | · | ·
COc1ccc(N(C)S(=O)(=O)c2cccc(C(=O)Nc3nnc(C)s3)c2)cc1 | · | · | – | – | · | – | · | · | · | ·
O=[N+]([O-])c1ccc(NCCCc2ccccc2)cc1 | · | · | – | · | · | · | · | · | · | ·
O=C(Nc1nc(-c2ccccc2)cs1)c1cccs1 | – | – | – | – | – | – | · | · | · | ·
Cc1ccc(C)c(N2CCN(C(=O)C3CCCN(c4ncnc5c4nc4n5CCCCC4)C3)CC2)c1 (stereo not given) | – | – | – | – | – | 2.5 | – | – | + | –
